An excerpt weighted towards active compounds, which were near 15% of everything screened.
Sm TGR block: blocks Schistosoma mansoni thioredoxin glutathione reductase; Q962Y6; Potency, µM (titrated, usually from 114 µM), without a hit: top-dose activity change, negative = inhibition, most hits filed as inhibitors; 360,000 tested, 3% active; purified TGR, DTNB reduction, TNB absorbance 405 nm; AID 485364; further: potency means the concentration at half of the fitted maximal effect; on the % scale 0 is the no-effect control and ±100 the full control effect; nearly all actives have a fitted effect of over 60% in size
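First, TGR (20 nM dispensed) and NADPH were mixed with compound. Second, a 15 min room-temperature incubation followed. Third, further NADPH and then DTNB were added to start the reaction. Finally, TNB absorbance was monitored kinetically.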
SARS PLpro yeast: blocks SARS-CoV papain-like protease in a yeast assay. S. cerevisiae expressing SARS-CoV PLpro, growth rescue. Potency, µM (series often up to 32.9 µM), for the others: at the top dose activity, positive = growth rescue, most hits filed as activators. 330,000 tested, 0.19% active. AID 485353; calls by dose curve; further: potency means the concentration at half of the fitted maximal effect; 0% is about no effect; nearly all actives have a fitted effect of over 55% in size
HCV inhibitor: inhibitors of hepatitis C virus infection. Huh7.5.1 HCVcc-Cre infection, luciferase reporter, 44 h. Potency, µM (doses to about 41.8 µM), for the others: top-dose activity change, negative = inhibition, most hits filed as inhibitors. 340,000 tested, 3.4% active. AID 651820; further: potency means the concentration at half of the fitted maximal effect; on the % scale 0 is the no-effect control and ±100 the full control effect
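1,000 cells/well; 4 h culture; + compound; + HCVcc-Cre (~0.5 moi); 44 h; luciferase substrate, RT 15 min; read 15 sec.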
Pf growth 48h: P. falciparum growth inhibition at 48 hours (one generation). P. falciparum luciferase growth in erythrocytes, 48 h. Potency, µM (doses to about 28.7 µM), for the others: top-dose activity change, negative = inhibition, most hits filed as inhibitors. 310,000 tested, 5.9% active; further: potency means the concentration at half of the fitted maximal effect; on the % scale 0 is the no-effect control and ±100 the full control effect
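Erythrocytes infected with P. falciparum carrying an integrated firefly luciferase reporter (2% hematocrit, 0.1% parasitemia final) were exposed to compounds in RPMI 1640 with 0.5% Albumax at 37 C, 5% CO2. Growth inhibition was scored as reduced luminescence.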
Pf growth 96h: P. falciparum growth inhibition at 96 hours; P. falciparum luciferase reporter growth, 96 h; Potency, µM (titrated, usually from 28.7 µM), for inactives: at the top dose activity change, negative = inhibition, actives largely listed as inhibitors; 320,000 tested, 6.9% active; AID 504834; further: potency means the concentration at half of the fitted maximal effect; on the % scale 0 is the no-effect control and ±100 the full control effect
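Delayed-death screen, second-generation endpoint: infected erythrocytes, 2% hematocrit, 0.05% parasitemia final; 96 hours at 37 C, 5% CO2; luciferase detection reagent; luminescence decrease equals reduced growth.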
HCMV inh: human cytomegalovirus inhibition | HFF cells, HCMV-luciferase reporter, 72 h; stronger effect = lower value | activity change, negative = inhibition, % at 57.5 µM | 410,000 tested, 4.5% active; in the data active means activity change below about -60%; inconclusive means no clear call, values can overlap the other calls; inactive means above about -39%; further: on the % scale 0 is the no-effect control and ±100 the full control effect
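Luciferase read-out from HCMV-luciferase-infected HFFs (MOI 1 PFU/cell) 72 h post infection at 37C; compounds added after 16 h cell attachment; activity normalized between buffer-only basal and Salinomycin (10uM) inhibitor controls.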
* hit, by the source's call; ? = inconclusive; . = no result shown; [ ] = another dose, or the depositor's remark. Unless noted, the call rests on the fitted dose curve; in most records, active means well fitted curve in the direction sought with a large enough effect; inconclusive means small, poorly fitted or top-dose-only effect, or another doubt; inactive means no such curve, though single readings can be large; an effect the other way counts as inactive or inconclusive.

SMILES	Sm TGR block	SARS PLpro yeast	HCV inhibitor	Pf growth 48h	Pf growth 96h	HCMV inh
CN1C(=O)SC(Nc2ccc(F)cc2)C1=O (centres undefined)	-7%	-4%	9%	-10%	?	10
COc1ccccc1OC(C)C(=O)Nc1ccc(-c2nc3ccccc3s2)cc1 (centres undefined)	8%	.	.	.	.	-17
CCc1cccc2c(C(=O)CSc3nnc(C4CC4)o3)c[nH]c12	-3%	0%	5.6µM*	-24%	-26%	-6
O=C(NCc1ccccn1)c1ccc(Cl)s1	3%	1%	3%	.	10%	-6
COc1ccc(C(=O)Nc2sc3c(c2C(=O)NCc2ccco2)CCCC3)cc1OC	-17%	9%	?	.	3.3µM*	-33
COCCCNC(=O)CC1C(=O)N(Cc2ccccc2)C(C)c2nc3ccccc3n21 (centres undefined)	-3%	-4%	24%	?	?	7
CCN(Cc1ccc(OC)c(F)c1)C(C)C(=O)Nc1ccc(S(=O)(=O)N2CCCC2)cc1 (centres undefined)	-3%	1%	?	10µM*	?	-26
COC(=O)CSc1nc2ccc(NC(=O)c3ccccc3C(=O)N3CCOCC3)cc2s1	4%	0%	3%	3%	-19%	-64*
COc1cc(OC)cc(-c2c(-c3cccs3)c3cc(-c4ccc(CN5CCOCC5)cc4)ccc3n2C)c1	.	1%	?	.	.	-12
CCOC(=O)C1(Cc2cccc(OC)c2)CCCN(C(=O)CSC)C1 (centres undefined)	.	.	15%	.	.	44
CCOc1ccc(CCNC(=O)c2cccc(S(=O)(=O)N3CC(C)OC(C)C3)c2)cc1OCC (centres undefined)	-2%	0%	?	9.3µM*	10µM*	-31
CC(=O)Nc1ccc(NC(=O)C(C)OC(=O)C2(c3ccccc3F)CCCC2)cc1 (centres undefined)	3%	-4%	?	8.3µM*	12µM*	-3
S=C(NC1CC1)NC1CCCc2ccccc21 (centres undefined)	6%	26%	3%	-19%	?	-62*
CCc1cc(C(=O)NCC(C)(C)N2CCOCC2)sc1C	-4%	-1%	?	-15%	-1%	-15
Cc1ccccc1C(=O)Nc1cccc(C(=O)OCc2cc(=O)n3c(C)csc3n2)c1	-9%	.	.	.	.	10
O=c1cc(-c2ccccc2)[nH]n1-c1ccc([N+](=O)[O-])cc1	3%	-20%	-14%	?	?	-95*
COc1ccccc1N1CCN(CC(=O)Nc2nc(C)c(C(=O)N(C)C)s2)CC1	3%	-4%	9%	-27%	15µM*	-6
O=C(Cn1c(=O)n(CC2CS2)c2ccccc21)N1CCCCCC1 (centres undefined)	.	-1%	8%	?	3%	-70*
O=S(=O)(NCc1ccccc1)NCc1ccccc1	68%	-3%	3%	24%	2%	-68*
CCSc1ccc2cc(OC)ccc2[n+]1CC	?	0%	-13%	0.74µM*	?	?
COc1ccc(C(=O)C2CCCN(Cc3cnc(N4CCOCC4)s3)C2)cc1F (centres undefined)	-2%	-1%	?	-6%	1%	5
Fc1ccc(/C=C2\CCCC3=C2Nc2ncnn2C3c2ccc(F)cc2)cc1 (centres undefined)	?	-7%	?	13µM*	?	18
CN1C(=O)C(Cc2nc3ccccc3c(=O)n2-c2ccccc2)c2ccccc21 (centres undefined)	-1%	3%	15%	?	?	-23
COc1ccc(S(=O)(=O)N2CCOCC2)cc1C(=O)NCc1c(C)nn(Cc2ccccc2)c1C	.	.	?	.	.	-14
Cc1ccc(NC(=O)COC(=O)CC2SC(N3CCCC3)=NC2=O)cc1 (centres undefined)	1%	-1%	17%	-24%	-21%	0
SMILES	Sm TGR block	SARS PLpro yeast	HCV inhibitor	Pf growth 48h	Pf growth 96h	HCMV inh
CN1C(=O)/C(=C\C(=O)c2cccs2)c2ccccc21	-30%	-5%	13%	-4%	25%	-99*
Cn1c(=O)c2c(nc(CN3CCOCC3)n2CCN2CCOCC2)n(C)c1=O	-4%	3%	14%	4%	-81%	9
CCOC(=O)NN1C(=O)c2ccccc2NC1c1ccccc1 (centres undefined)	-10%	-13%	16%	27%	-22%	-6
O=C(Nc1ccc(Cl)cc1Cl)C1CCC(=O)N1Cc1ccccc1Cl (centres undefined)	0%	4%	7%	?	8.3µM*	-24
COC(=O)c1[nH]c2cc(OC)ccc2c1NC(=O)CCN1CCSCC1	24%	-7%	-1%	19%	1%	17
CCC(C)NC(=O)CCNS(=O)(=O)c1ccc(Br)cc1 (centres undefined)	1%	-4%	-27%	-9%	7.4µM*	-10
O=C1CN=C(c2ccccc2)c2cc(Br)ccc2N1	0%	6%	15%	-1%	5%	-22
CC(C)Oc1ccc(CNC(=O)CCn2c(=O)c3cccn3c3ccc(F)cc32)cc1	-1%	.	.	.	.	-12
Cc1csc(NC(=O)CCc2c(C)nc3cc(-c4ccc(Cl)cc4)nn3c2C)n1	-1%	-8%	-8%[8.37 µM]	?	15µM*	-27
Cc1ccc(S(=O)(=O)N2[C@H](c3cccc(Cl)c3)CC(=O)[C@@H]3CN(S(=O)(=O)c4ccccc4C)[C@H](c4ccc(Cl)cc4)C[C@@H]32)cc1	.	.	.	.	.	-83*
O=C(Nc1ccccc1N1CCCCC1)c1ccc(Cl)c([N+](=O)[O-])c1	2%	1%	13µM*	-26%	6%	25
C=CCN1C[C@H](C)N([C@H](c2ccc(C(=O)N(CC)CC)cc2)c2cccc(OC)c2)C[C@H]1C	.	.	.	4.8µM*	-25%	.
Cc1ccc(-c2ccc(=O)n(Cc3c(F)cccc3Cl)n2)cc1	2%	0%	?	13µM*	5%	?
Cc1ccc(S(=O)(=O)N2CCN(C(=O)COC(=O)CNC(=O)c3ccccc3F)CC2)c(C)c1	.	.	12%	.	.	-20
CCOC(=O)/C=C/[C@@H](CCc1ccccc1)NC(=O)C(F)(F)F	.	.	.	.	.	-12
O=C(Nc1ccccc1Cl)c1cc(=O)c2ccccc2o1	0%	-3%	-8%	103%	12µM*	-8
COc1ccc(/C(O)=C2/C(=O)C(=O)N(CCCN3CCOCC3)C2c2ccc(C)cc2)cc1 (centres undefined)	-15%	2%	2%	41%	-30%	7
O=C1c2ccccc2C(c2nnnn2Cc2ccccc2)N1Cc1ccc2c(c1)OCO2 (centres undefined)	.	.	.	.	.	-13
CCOC(=O)c1nn(-c2ccc(Cl)cc2)c2nc(-c3ccc(C)cc3)c(C#N)c(=O)n12	14%	5%	-24%	9.3µM*	.	-20
Cc1ncc(CN2CCCC(C(=O)c3cccc(OC(C)C)c3)C2)s1 (centres undefined)	2%	1%	?	?	?	-69*
CC(=O)Nc1ccc(S(=O)(=O)N2CCN=C2c2ccccc2)cc1	-10%	2%	-3%	-19%	15µM*	-9
Cc1ccc2[nH]c(=O)c(C(c3nnnn3CC3CCCO3)N3CCc4ccccc4C3)cc2c1 (centres undefined)	25µM*	1%	6%	-13%	14%	37

Source: PubChem BioAssay
